# Source: PubChem BioAssay
# Activity calls are given as the source filed them.
# How the values were obtained:
# [1] = tested on: Plasmodium falciparum Sir2 (PF13_0152, Sir2A); experiment: Plasmodium falciparum Sir2A binding compounds – biochemical, small-molecule microarray, 635 nm fluorescence, primary screen (AID 1098); conditions: fluorescence 635 nm, higher = more signal;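 further: score merges spot fluorescence intensity with its signal-to-noise ratio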
# [2] = probe aDKK1 binding to arrayed compounds – biochemical, biotinylated probe, 635/667 nm fluorescence, primary screen (AID 1099); conditions: small-molecule microarray, higher = more signal;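 further: score merges 667nm spot fluorescence with signal to noise across triplicate slides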
# [3] = probe aCHRDL2 binding to arrayed compounds – biochemical, biotinylated probe, 635/667 nm fluorescence, primary screen (AID 1100); conditions: small-molecule microarray, higher = more signal
# [4] = change in splice reporter luminescence, either direction, cell-based, HEK293, spliceosome inhibition project, primary screen (AID 1101); conditions: HEK293 splicing luciferase reporter, 24 h, higher = more signal, called active from +8 up or from −8 down;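 further: HEK293 cells carrying a splicing-competent luciferase reporter gene; test concentration not given here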
# [5] = target: Fibroblast growth factor 10 (Homo sapiens) (UniProt O15520); experiment: compounds binding fibroblast growth factor 10 – biochemical, small-molecule microarray, 635 nm fluorescence, primary screen (AID 1102); conditions: FGF10 binding, fluorescence 635 nm, higher = more signal
# [6] = tested on: glycogen synthase kinase-3 (GSK3A per assay name; protocol says GSK3B); experiment: compounds binding glycogen synthase kinase-3 – biochemical, small-molecule microarray, 635 nm fluorescence, GSK3A, primary screen (AID 1103); conditions: fluorescence 635 nm, higher = more signal; further: the record names both GSK3A and GSK3B
# [7] = target: Epidermal growth factor receptor (Homo sapiens) (UniProt P00533); experiment: compounds binding epidermal growth factor receptor – biochemical, small-molecule microarray, 635 nm fluorescence, primary screen (AID 1104); conditions: EGFR binding, higher = more signal;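 further: score merges 667 nm emission intensity with spot signal to noise over triplicate slides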
# [8] = target: Follistatin-related protein 3 (Homo sapiens) (UniProt O95633); experiment: compounds binding follistatin-related protein 3 – biochemical, small-molecule microarray, 635 nm fluorescence, primary screen (AID 1105); conditions: FSTL3 binding, higher = more signal;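 further: score merges emission near 667 nm and signal to noise per printed spot across three slides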
# [9] = target: Dickkopf-related protein 1 (Homo sapiens) (UniProt O94907); experiment: small molecules binding DKK1 protein – biochemical, small-molecule microarray, 635 nm fluorescence scan, primary screen (AID 1106); conditions: higher = more signal;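 further: score merges emission near 667 nm with signal to noise over three replicate slides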
# [10] = tested on: Inhibin beta A chain (activin A); experiment: small molecules binding activin A – biochemical, small-molecule microarray, 635 nm fluorescence scan, primary screen (AID 1107); conditions: INHBA, higher = more signal;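 further: mouse activin A protein probed at 4.33 µg/mL on printed slides; score merges bound-protein fluorescence near 667 nm with spot signal-to-noise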
# [11] = tested on: Human papillomavirus type 1a protein E7 (residues 44-93); experiment: small molecules binding HPV E7 44-93 – biochemical, small-molecule microarray, residues 44-93, 635 nm fluorescence, primary screen (AID 1108); conditions: fluorescence 635 nm, higher = more signal;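 further: E7 fragment applied at 1 µg/mL in TBST for 1 h at 4 C; score combines spot fluorescence with its signal to noise ratio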
# [12] = hepatitis C replication reporter changes, two-sided – Huh7 cells, luciferase reporter, HCV replication inhibitor project, primary screen (AID 1109); conditions: Huh7 HCV replicon luciferase reporter, 48 h; higher = more signal;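 further: huh7 hepatoma cells harbouring a luciferase neomycin HCV replicon reporter; luciferase luminescence as measure of HCV replicon replication; test concentration not given here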
# [13] = target: Left-right determination factor 2 (Homo sapiens) (UniProt O00292); experiment: small molecules binding LEFTY2 protein – biochemical, small-molecule microarray, 635 nm fluorescence scan, primary screen (AID 1110); conditions: higher = more signal
# [14] = target: Calmodulin-1 (Homo sapiens) (UniProt P0DP23); experiment: small molecules binding calmodulin-1 with EGTA – biochemical, small-molecule microarray, Cy5-labelled CALM1, profiling panel (AID 1111); conditions: Cy5-CALM1 binding fluorescence, higher = more signal;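 further: labelled calmodulin applied in Tris saline Tween buffer holding calcium plus EGTA and DTT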
# [15] = target: Calmodulin-1 (Homo sapiens) (UniProt P0DP23); experiment: small molecules binding Ca-loaded calmodulin-1 – biochemical, small-molecule microarray, Cy5-labelled CALM1, plus calcium, artefact control for SMM control-protein annotation, profiling panel (AID 1112); conditions: Cy5-CALM1 binding fluorescence, higher = more signal;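 further: score merges spot fluorescence with signal to noise from triplicate slides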
# [16] = probe aWnt5a binding to arrayed compounds – biochemical, biotinylated probe, 635/667 nm fluorescence, primary screen (AID 1113); conditions: small-molecule microarray, higher = more signal;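 further: score merges 667 nm fluorescence intensity with signal-to-noise per printed feature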
# [17] = probe aShh binding to arrayed compounds – biochemical, biotinylated probe, 635/667 nm fluorescence, primary screen (AID 1114); conditions: small-molecule microarray, higher = more signal;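 further: probe is biotin-labelled aShh protein from a stem cell growth factor screen; measures binding of labelled protein to compounds printed on the slide; score merges feature fluorescence at 667 nm with signal-to-noise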
# [18] = probe aNog binding to arrayed compounds – biochemical, biotinylated probe, 635/667 nm fluorescence, primary screen (AID 1115); conditions: small-molecule microarray, higher = more signal;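 further: probe is biotinylated aNog protein used at 0.15 µg/mL for 1 h at 4 C; z-score combines 667 nm fluorescence of each spot with its signal to noise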
# [19] = target: Torsin-1A-interacting protein 1 (Homo sapiens) (UniProt Q5JTV8); experiment: compound microarray binding of lysate hLAP1 – cell lysate, small-molecule microarray, COS7 lysate, 635/667 nm fluorescence, primary screen (AID 1116); conditions: 635 nm fluorescence, higher = more signal
# [20] = target: Alpha-bungarotoxin (Bungarus multicinctus) (UniProt P60615); experiment: compounds binding labelled alpha-BTX control protein – biochemical, small-molecule microarray, Alexa647 label, 635/667 nm fluorescence, artefact control for SMM control protein annotation, profiling panel (AID 1117); conditions: alpha-BTX-A647 binding fluorescence, higher = more signal
# Alpha-bungarotoxin (Bungarus multicinctus), sequence (P60615 whole entry, looked up): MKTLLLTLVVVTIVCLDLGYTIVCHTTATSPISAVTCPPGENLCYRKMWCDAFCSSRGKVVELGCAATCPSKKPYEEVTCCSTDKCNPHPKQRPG
# Follistatin-related protein 3 (Homo sapiens), sequence (O95633 whole entry, looked up): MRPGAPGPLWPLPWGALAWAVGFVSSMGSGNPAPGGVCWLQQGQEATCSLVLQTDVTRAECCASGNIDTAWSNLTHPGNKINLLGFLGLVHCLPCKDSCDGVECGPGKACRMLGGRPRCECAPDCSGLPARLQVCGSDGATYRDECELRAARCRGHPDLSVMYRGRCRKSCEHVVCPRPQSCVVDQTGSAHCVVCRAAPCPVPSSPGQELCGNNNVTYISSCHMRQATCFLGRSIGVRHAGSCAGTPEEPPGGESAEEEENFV
# Dickkopf-related protein 1 (Homo sapiens), sequence (O94907 whole entry, looked up): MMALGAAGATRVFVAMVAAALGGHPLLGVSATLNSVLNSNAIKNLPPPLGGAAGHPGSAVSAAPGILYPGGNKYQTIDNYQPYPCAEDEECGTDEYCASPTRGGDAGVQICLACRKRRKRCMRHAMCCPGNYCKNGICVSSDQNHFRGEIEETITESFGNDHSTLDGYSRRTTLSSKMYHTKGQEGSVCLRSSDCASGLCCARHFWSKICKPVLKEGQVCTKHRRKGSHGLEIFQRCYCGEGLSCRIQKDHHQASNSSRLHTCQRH
# Epidermal growth factor receptor (Homo sapiens), sequence (P00533 whole entry, looked up): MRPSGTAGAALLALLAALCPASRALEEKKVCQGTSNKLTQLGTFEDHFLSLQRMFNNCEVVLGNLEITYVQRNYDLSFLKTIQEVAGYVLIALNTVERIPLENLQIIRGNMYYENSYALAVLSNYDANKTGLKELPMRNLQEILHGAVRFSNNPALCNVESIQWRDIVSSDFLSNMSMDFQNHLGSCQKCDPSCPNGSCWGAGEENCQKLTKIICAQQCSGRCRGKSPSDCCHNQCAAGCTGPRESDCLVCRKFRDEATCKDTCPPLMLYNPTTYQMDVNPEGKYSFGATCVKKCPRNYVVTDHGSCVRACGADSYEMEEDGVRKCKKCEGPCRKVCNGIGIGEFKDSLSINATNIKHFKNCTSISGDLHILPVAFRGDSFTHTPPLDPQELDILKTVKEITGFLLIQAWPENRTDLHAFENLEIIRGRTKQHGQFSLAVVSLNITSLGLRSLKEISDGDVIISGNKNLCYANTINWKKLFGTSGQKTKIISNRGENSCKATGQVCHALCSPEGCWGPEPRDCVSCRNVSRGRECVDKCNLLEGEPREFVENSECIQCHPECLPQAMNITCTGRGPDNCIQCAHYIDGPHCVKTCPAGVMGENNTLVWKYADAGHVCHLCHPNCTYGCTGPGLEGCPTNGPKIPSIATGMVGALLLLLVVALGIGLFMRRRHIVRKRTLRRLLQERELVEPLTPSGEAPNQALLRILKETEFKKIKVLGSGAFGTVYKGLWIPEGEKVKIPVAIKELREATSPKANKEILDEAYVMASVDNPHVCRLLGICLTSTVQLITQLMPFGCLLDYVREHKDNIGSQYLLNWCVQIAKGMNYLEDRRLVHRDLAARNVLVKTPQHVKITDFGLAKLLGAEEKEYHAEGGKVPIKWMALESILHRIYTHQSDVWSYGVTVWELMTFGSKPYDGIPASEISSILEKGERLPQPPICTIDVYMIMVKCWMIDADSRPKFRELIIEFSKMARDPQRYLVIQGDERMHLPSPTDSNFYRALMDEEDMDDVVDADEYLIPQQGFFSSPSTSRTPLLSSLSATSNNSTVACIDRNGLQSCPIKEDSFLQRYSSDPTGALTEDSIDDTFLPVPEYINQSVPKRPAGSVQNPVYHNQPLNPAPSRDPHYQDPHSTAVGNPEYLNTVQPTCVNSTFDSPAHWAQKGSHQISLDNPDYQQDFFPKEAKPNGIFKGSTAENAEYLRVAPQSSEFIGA
# Torsin-1A-interacting protein 1 (Homo sapiens), sequence (Q5JTV8 whole entry, looked up): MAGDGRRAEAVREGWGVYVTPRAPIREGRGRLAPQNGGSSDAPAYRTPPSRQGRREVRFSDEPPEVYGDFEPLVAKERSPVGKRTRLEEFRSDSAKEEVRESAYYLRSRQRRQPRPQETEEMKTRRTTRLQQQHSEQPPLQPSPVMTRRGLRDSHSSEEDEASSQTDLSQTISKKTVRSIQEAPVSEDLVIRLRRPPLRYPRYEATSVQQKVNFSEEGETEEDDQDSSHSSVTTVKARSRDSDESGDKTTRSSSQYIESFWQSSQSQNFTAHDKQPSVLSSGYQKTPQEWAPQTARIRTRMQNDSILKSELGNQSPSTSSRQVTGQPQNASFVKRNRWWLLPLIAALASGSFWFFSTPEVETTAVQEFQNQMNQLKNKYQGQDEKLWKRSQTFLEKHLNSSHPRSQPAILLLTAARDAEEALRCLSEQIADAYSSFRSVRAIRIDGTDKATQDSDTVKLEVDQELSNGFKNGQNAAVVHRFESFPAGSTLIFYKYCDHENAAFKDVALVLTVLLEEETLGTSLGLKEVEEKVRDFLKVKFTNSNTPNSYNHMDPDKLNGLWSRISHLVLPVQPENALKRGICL
# Left-right determination factor 2 (Homo sapiens), sequence (O00292 whole entry, looked up): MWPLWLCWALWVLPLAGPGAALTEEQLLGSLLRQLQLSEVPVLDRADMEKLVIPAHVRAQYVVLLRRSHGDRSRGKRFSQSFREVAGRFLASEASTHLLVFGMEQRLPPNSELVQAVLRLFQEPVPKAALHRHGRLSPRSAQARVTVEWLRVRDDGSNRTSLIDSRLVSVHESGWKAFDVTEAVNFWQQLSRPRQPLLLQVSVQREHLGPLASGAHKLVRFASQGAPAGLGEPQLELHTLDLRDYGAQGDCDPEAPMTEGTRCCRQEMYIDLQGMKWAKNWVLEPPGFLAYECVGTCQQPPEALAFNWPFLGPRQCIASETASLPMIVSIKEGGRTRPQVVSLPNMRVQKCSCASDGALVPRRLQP
# Fibroblast growth factor 10 (Homo sapiens), sequence (O15520 whole entry, looked up): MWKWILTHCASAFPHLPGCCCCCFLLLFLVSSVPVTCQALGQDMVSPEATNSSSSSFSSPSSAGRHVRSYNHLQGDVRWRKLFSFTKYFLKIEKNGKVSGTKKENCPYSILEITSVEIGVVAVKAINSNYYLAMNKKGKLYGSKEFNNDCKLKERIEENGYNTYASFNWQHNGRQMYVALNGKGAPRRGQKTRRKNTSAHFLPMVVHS
SMILES,composite z-score [1],composite z-score [2],composite z-score [3],z-score [4],composite z-score [5],composite z-score [6],composite z-score [7],composite z-score [8],composite z-score [9],composite z-score [10],composite z-score [11],z-score [12],composite z-score [13],composite z-score [14],composite z-score [15],composite z-score [16],composite z-score [17],composite z-score [18],composite z-score [19],composite z-score [20]
COc1ccc(CCNC(=O)[C@@]2(Cc3ccccc3I)c3ccccc3C(=O)N(Cc3ccccc3Cl)[C@H]2c2ccc(CO)cc2)cc1,1.79,0.316,0.646,-1.55 (inactive),0.202,-0.181,-0.662,-0.407,-0.735,0.0137,-0.542,-2.44,-0.818,0.331,0.354,0.0718,0.235,0.371,0.589,-0.0759
CC(C)C(=C=CC[C@H](O)c1cccc(OCCO)c1)CCO,0.899,-0.363,-0.148,-1.02 (inactive),1.18,-0.739,-0.209,-0.0067,-0.264,0.148,0.133,0.121,-0.0916,-0.427,-0.224,-0.0165,0.201,-0.272,0.0879,0.115
CCOC(=O)C[C@H]1[C@H](OC(=O)c2ccc(-c3ccccc3)cc2)[C@@H](NC(=O)CC(C)C)c2cc(OCCCO)ccc2N1C(=O)c1ccccc1,0.166,0.148,-0.0525,-0.493 (inactive),0.418,-0.106,-0.101,0.648,0.455,0.214,1.07,-1.96,0.0613,0.232,0.462,-0.0718,-0.2,-0.1,0.266,0.198
C=CC1c2cc(O)c(OC)cc2CCN1Cc1ccc([N+](=O)[O-])o1 (stereo not given),1.19,0.819,0.826,-0.109 (inactive),0.367,-0.128,-0.841,-0.15,-0.641,0.87,0.0967,0.366,-0.54,1.15,1.18,0.0306,0.13,0.57,1.82,0.899
CCN(CC)c1ccc(N2CC=CC34O[C@@H]5/C=C\CCC(C)OC(=O)C5[C@H]3C(=O)N(C(C)CO)[C@@H]4C2=O)cc1 (stereo not given in full),-0.516,-0.47,-0.514,0.0828 (inactive),-0.408,-0.189,-0.455,-0.159,0.492,1.5,-0.344,0.0645,-0.292,-0.847,-1.66,-0.0346,-0.0709,-0.318,0.187,-1.04
CCOC(=O)C1=CC[C@@H](c2ccccc2)N(S(=O)(=O)c2ccc(C)cc2)[C@H]1C=Cc1ccccc1,1.66,0.37,1.03,0.151 (inactive),0.322,0.193,-0.647,-0.745,-0.548,0.58,0.261,-1.83,-0.481,0.401,-0.401,0.127,-0.13,-0.5,0.381,0.621
C=C(COC)C(=O)CC[C@H](OC(C)=O)c1ccc(OCCO)cc1,0.761,-0.0747,-0.0486,-1.5 (inactive),1.35,-0.143,-0.0056,0.576,0.722,0.136,0.159,-1.17,0.557,-0.2,-1.08,-0.0445,-0.0011,-0.0562,3.4,0.915
CCOC(=O)C=Cc1cc(F)ccc1O,0.188,-0.137,-0.31,-1.37 (inactive),0.168,-0.126,0.0683,0.0871,-0.258,0.835,0.261,-1.36,-0.251,-0.297,-0.352,-0.0462,0.0469,-0.181,-0.207,0.0531
COc1cc(NN2C(C(O)C3CCCCC3)C=CC3C(=O)N(C)C(=O)C32)cc(OC)c1OC (stereo not given),1.04,1.05,1.1,1.1 (inactive),0.144,1.17,0.203,1.06,-1.47,0.823,1.44,-0.611,0.0347,2.01,0.964,0.265,0.417,1.32,1.32,1.72
CCc1cccc(NC(=O)O[C@H]2[C@H](OC(=O)Nc3ccccc3)[C@H](OC(=O)Nc3ccccc3)[C@@H](OC)O[C@@H]2CO)c1,1.41,0.22,0.55,-0.376 (inactive),1.51,1.24,-0.0045,0.833,-0.186,0.444,1.44,-3.86,0.0274,1.26,-0.101,-0.0006,0.23,1.11,1.03,0.0456
